Experimental data published in PubChem BioAssay AID1159580 (chemical genetic matrix, 2015).
“And” between values parts separate entries of the source, which are not always exact repeats. Equal values may be shown once. Hit rate of the full screen: of about 5,500 compounds, about 2,000 (36%) were called active. Another 18% or so got no clear call; they are omitted. Rule as the data show it: active = normalized growth mostly below about 0.91 (no sharp cut-off); inconclusive = no clear call, values can overlap the other calls; inactive = mostly above about 0.92. The list shows a part of the results.

Assay: chemical genetic growth profiling, strain panel (AID 1159580);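 also: tested at 20 µM; growth read once vehicle control cultures reached saturation at 30 °C; 1 = growth at the plate median or of vehicle wells; lower values mean less growth of the strain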
Conditions: S. cerevisiae deletion strains, growth OD

Measured: normalized growth

C/C=C(\C)C(=O)O[C@H]1C[C@@H](OC(C)=O)[C@@]2(C(=O)OC)CO[C@@H]3C2[C@]12CO[C@](O)(C(=O)OC)[C@H]2[C@](C)(C12O[C@@]1(C)[C@H]1C[C@@H]2OC2OC=C[C@@]21O)[C@@H]3O (stereo partly specified)
inactive: locus YAL013W, strain DEP1, active compounds read low 0.99 | locus YAL021C, strain ccr4, active compounds read low 1 | locus YAL026C, strain drs2, active compounds read low 0.982 | locus YAL030W, strain snc1, active compounds read low 0.976 | locus YBL061C, strain skt5, active compounds read low 0.978 | locus YBR009C, strain hhf1, active compounds read low 0.977 | locus YBR021W, strain FUR4, active compounds read low 0.997 | locus YBR023C, strain chs3, active compounds read low 0.985 | locus YBR171W, strain sec66, active compounds read low 0.98 | locus YBR229C, strain ROT2, active compounds read low 0.99 | locus YBR231C, strain swc5, active compounds read low 0.991 | locus YBR279W, strain paf1, active compounds read low 0.992 | locus YCL011C, strain gbp2, active compounds read low 0.978 | locus YCL016C, strain dcc1, active compounds read low 0.964 | locus YCL029C, strain bik1, active compounds read low 0.955 | locus YCL061C, strain MRC1, active compounds read low 0.986 | locus YCL069W, strain vba3, active compounds read low 0.974 | locus YCR088W, strain abp1, active compounds read low 0.986 | locus YDL005C, strain med2, active compounds read low 0.963 | locus YDL040C, strain nat1, active compounds read low 0.973 | locus YDL074C, strain BRE1, active compounds read low 0.964 | locus YDL101C, strain DUN1, active compounds read low 0.977 | locus YDL134C, strain PPH21, active compounds read low 0.99 | locus YDL185W, strain tfp1, active compounds read low 0.978 | locus YDL192W, strain arf1, active compounds read low 0.986 | locus YDR001C, strain nth1, active compounds read low 0.97 | locus YDR069C, strain doa4, active compounds read low 0.969 | locus YDR101C, strain arx1, active compounds read low 0.975 | locus YDR137W, strain rgp1, active compounds read low 0.984 | locus YDR150W, strain NUM1, active compounds read low 1 | locus YDR159W, strain sac3, active compounds read low 0.994 | locus YDR162C, strain NBP2, active compounds read low 1 | locus YDR195W, strain ref2 0.938 | locus YDR297W, strain sur2, active compounds read low 0.975 | locus YDR318W, strain mcm21, active compounds read low 0.977 | locus YDR334W, strain swr1, active compounds read low 0.973 | locus YDR335W, strain msn5, active compounds read low 0.981 | locus YDR388W, active compounds read low 0.985 | locus YDR392W, strain spt3, active compounds read low 0.969 | locus YDR502C, strain sam2, active compounds read low 0.992 | locus YEL003W, strain gim4, active compounds read low 1 | locus YEL037C, strain rad23, active compounds read low 0.977 | locus YEL061C, strain CIN8 (second series), active compounds read low 0.973 | locus YEL061C, strain CIN8, active compounds read low 0.995 | locus YER015W, strain faa2, active compounds read low 0.987 | locus YER016W, strain bim1, active compounds read low 0.977 | locus YER110C, active compounds read low 0.971 | locus YER111C, strain swi4, active compounds read low 0.983 | locus YER155C, strain BEM2 (second series), active compounds read low 0.981 | locus YER155C, strain BEM2, active compounds read low 0.997 | locus YER167W, strain BCK2, active compounds read low 1 | locus YFR010W, strain ubp6, active compounds read low 0.979 | locus YGL078C, strain dbp3, active compounds read low 0.995 | locus YGL086W, strain mad1, active compounds read low 1 | locus YGL167C, strain pmr1, active compounds read low 0.97 | locus YGL173C, strain kem1, active compounds read low 0.982 | locus YGL227W, strain vid30, active compounds read low 0.99 | locus YGL240W, strain doc1, active compounds read low 1 | locus YGL248W, strain PDE1, active compounds read low 0.99 | locus YGL253W, strain hxk2, active compounds read low 0.986 | locus YGR078C, strain PAC10, active compounds read low 0.997 | locus YGR135W, strain pre9, active compounds read low 0.971 | locus YGR229C, strain SMI1, active compounds read low 1.01 | locus YGR252W, strain gcn5, active compounds read low 1.03 | locus YHR013C, strain ard1, active compounds read low 0.964 | locus YHR027C, strain rpn1, active compounds read low 0.965 | locus YHR030C, strain SLT2, active compounds read low 0.989 and 0.98 | locus YHR079C, strain IRE1 (second series), active compounds read low 0.969 | locus YHR079C, strain IRE1, active compounds read low 0.991 | locus YHR094C, strain hxt1, active compounds read low 0.985 | locus YHR129C, strain ARP1, active compounds read low 0.992 | locus YHR142W, strain chs7, active compounds read low 0.974 | locus YHR200W, strain rpn10, active compounds read low 0.987 | locus YIL066C, strain RNR3, active compounds read low 0.99 | locus YIL073C, strain SPO22, active compounds read low 0.994 | locus YIL125W, strain kgd1, active compounds read low 0.995 | locus YIR030C, strain dcg1, active compounds read low 0.997 | locus YJL092W, strain hpr5, active compounds read low 0.981 | locus YJL095W, strain BCK1 (second series), active compounds read low 0.983 | locus YJL095W, strain BCK1, active compounds read low 0.98 and 0.993 | locus YJL115W, strain asf1, active compounds read low 0.963 | locus YJL129C, strain trk1, active compounds read low 0.978 | locus YJL134W, strain LCB3, active compounds read low 0.991 | locus YJL154C, strain vps35, active compounds read low 0.969 | locus YJL164C, strain tpk1, active compounds read low 0.969 | locus YJL166W, strain qcr8, active compounds read low 0.99 | locus YJL168C, strain set2, active compounds read low 0.978 | locus YJL187C, strain SWE1 (second series), active compounds read low 0.978 | locus YJL187C, strain SWE1, active compounds read low 0.982 | locus YJR043C, strain POL32, active compounds read low 0.996 | locus YJR066W, strain TOR1, active compounds read low 0.933
